Active and inactive are the calls of the source. Calls come from the whole dose curve.

The target in the experiment is Estrogen receptor (Homo sapiens) (UniProt P03372). The experiment can be described thus: qHTS assay to identify small molecule agonists of the estrogen receptor alpha (ER-alpha) signaling pathway in the presence of an antagonist (AID 1259383). Note: top concentration of the series differs between compounds; nearly all actives have a fitted effect of over 15% in size. The following applies: VM7Luc4E2 cells, ERE-luciferase, +ICI-182,780, 22 h; series mostly up to 92.4 µM. An excerpt: National Center for Advancing Translational Sciences [NCATS] NIH Chemical Genomics Center [NCGC] U.S. Environmental Protection Agency [EPA] National Institutes of Environmental Health Sciences [NIEHS] National Toxicology Program [NTP] Assay overview: Estrogen receptor (ER), a member of nuclear hormone receptor plays an important role in development, metabolic homeostasis and reproduction. Two subtypes of ER, ER-alpha and ER-beta, have similar expression patterns with some uniqueness in both types. Endocrine disrupting chemicals (EDCs) and their interactions with steroid hormone receptors like ER causes disruption of normal endocrine function. Therefore, it is important to understand the effect of environmental chemicals in ER signaling pathway. For identifying ER agonists, VM7Luc4E2 cell line has been used in the current assay. VM7Luc4E2 cell line (provided by Denison MS, University of California) endogenously expresses full-length ER-alpha and is stably transfected with a plasmid containing four estrogen responsive elements (ERE) upstream of a luciferase reporter gene. This current screening for measuring luciferase reporter gene activity using VM7Luc4E2 cells against Tox21 10K library collection is a confirmation study on agonist mode screening in presence of ER-antagonist (ICI-182,780) at 10.0nM final concentration.
Sequence of Estrogen receptor (Homo sapiens) (P03372 whole entry, looked up): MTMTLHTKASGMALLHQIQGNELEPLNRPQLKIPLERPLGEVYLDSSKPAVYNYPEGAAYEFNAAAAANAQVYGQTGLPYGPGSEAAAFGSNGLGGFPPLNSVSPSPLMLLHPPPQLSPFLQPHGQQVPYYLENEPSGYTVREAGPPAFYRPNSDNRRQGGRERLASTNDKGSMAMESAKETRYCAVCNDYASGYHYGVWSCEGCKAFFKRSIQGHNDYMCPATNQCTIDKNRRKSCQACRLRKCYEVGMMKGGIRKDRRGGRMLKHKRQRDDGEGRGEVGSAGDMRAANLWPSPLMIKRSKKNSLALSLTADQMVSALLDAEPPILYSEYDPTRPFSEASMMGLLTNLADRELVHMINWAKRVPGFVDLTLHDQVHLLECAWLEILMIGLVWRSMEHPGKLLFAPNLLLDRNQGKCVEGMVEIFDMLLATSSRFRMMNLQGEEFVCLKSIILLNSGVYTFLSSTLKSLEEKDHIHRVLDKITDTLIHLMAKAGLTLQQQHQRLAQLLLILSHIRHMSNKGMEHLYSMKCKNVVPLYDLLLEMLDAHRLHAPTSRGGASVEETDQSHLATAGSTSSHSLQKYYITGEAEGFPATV
Assay Protocol Summary: VM7Luc4E2 cells were cultured in phenol red free assay medium containing 10% charcoal stripped FBS for 5 days prior to the assay. The cells were dispensed at 4,000 cells in 4uL of assay medium per well into white wall/solid-bottom 1536-well plates (Corning Life Sciences, Corning, NY) using a Multidrop Combi (Thermo Fisher Scientific Inc., Waltham, MA) dispenser. After the assay plates were incubated at 37C and 5% CO2 for 24hr, 1uL of 10.0nM (final concentration) ICI-182,780 or assay buffer was added using two separate tips of Flying Reagent Dispenser (FRD, Aurora Discovery, San Diego, CA). Then 23nL of compounds dissolved in DMSO at 15 concentrations and positive controls or DMSO only was transferred to the assay plates by a Pintool station (Wako, San Diego, CA). The assay plates were incubated at 37C and 5% CO2 for 22hr. For luciferase read, 4uL/well ONE-Glo reagent (Promega Corporation, Madison, WI) was added to each well using FRD and after 30min incubation at room temperature, luminescence signal was measured on ViewLux plate reader (PerkinElmer, Shelton, CT).
On the technique in general: qHTS replaces the single test concentration by a dilution series.
Take `CCCOC(=O)c1ccccc1C(=O)OCCC`: the outcome was inactive.
In the case of `CNC(=O)O/N=C/C(C)(C)S(C)=O` (stereo not given) it was “inactive”; in that of `CNC(=O)Oc1cccc2ccccc12`, “inactive”; in that of `Cc1cc(O)ccc1Cl`, “inactive”.
For `OCC(O)CCl` (stereo not given), the result was inactive.
In the case of `Nc1cccc(Cl)c1` it was “inactive”; in that of `c1ccc2c(c1)CCCC2`, “inactive”.
Turning to `O=C(O)COc1ccccc1`, the result was inactive.
For `Cc1cccc(C)c1N`, the outcome was inactive.
For `CC(C)(C)C(=O)CCl`, the outcome was inactive.
Turning to `COS(=O)(=O)OC`, the result was inactive.
In the case of `C=CCN=C=S` it was “inactive”; in that of `ClC(Cl)c1ccccc1`, “inactive”; in that of `CC(C)CCCCCCOC(=O)c1ccccc1C(=O)OCCCCCCC(C)C`, “inactive”.
The same measure for `Oc1c(Br)cc(Br)cc1Br`: “inactive”; for `O=C/C=C/c1ccccc1`: “inactive”.
For the molecule `Cc1ccc(O)c(C)c1`, the result was inactive.
With `Sc1ccccc1`, the outcome was inactive.
On to `Nc1ccc([As](=O)(O)O)cc1`, for which the result was inactive.
The same measure for `OCc1ccco1`: “inactive”; for `CNC(=O)O/N=C/C(C)(C)SC`: “inactive”; for `O=[N+]([O-])c1cc([As](=O)(O)O)ccc1O`: “inactive”.
The same measure for `C=CC(=O)OCCCCCC(C)C`: “inactive”; for `COc1nc(NC(C)C)nc(NC(C)C)n1`: “inactive”.
Consider `C[C@H]1C(=O)O[C@@H]2CCN3CC=C(COC(=O)[C@](C)(O)[C@]1(C)O)[C@H]23`, for which the outcome was inactive.
For `Cc1cc(Cl)ccc1OC(C)C(=O)O` (stereo not given), the result was inactive.
In the case of `CN(C)CCC#N` it was “inactive”; in that of `CCSC(=O)N1CCCCCC1`, “inactive”.
Turning to `CC(C)c1cccc(C(C)C)c1O`, the outcome was inactive.
In the case of `O=C(O)C(Br)Br` it was “inactive”; in that of `N#CN=C(N)N`, “inactive”; in that of `Cc1cccc(N)c1`, “inactive”.
On to `CNCC(O)c1ccc(O)cc1` (stereo not given), for which the outcome was inactive.
The same measure for `CCOc1ccc(N)cc1`: “inactive”; for `C=C(C)C(=O)OCC(CC)CCCC` (stereo not given): “inactive”.
The same measure for `N#Cc1ccccn1`: “inactive”.
In the case of `O=C(O)C1C(C(=O)O)C2(Cl)C(Cl)=C(Cl)C1(Cl)C2(Cl)Cl` (stereo not given), the result was inactive.
`OC[C@@H](O)[C@H]1O[C@@H]2O[C@H](C(Cl)(Cl)Cl)O[C@@H]2[C@H]1O`: the outcome was inactive.
`FC(F)(F)c1ccc(Cl)cc1`: the outcome was inactive.
The same measure for `O=[N+]([O-])c1ccc(Cl)c(Cl)c1`: “inactive”.

Values taken from PubChem BioAssay (Tox21).
